# This is a sample that favours compounds with a hit; in the whole collection about 12% have one here.
# FMDV inh: blocks foot and mouth disease virus; FMDV antiviral cell-based qHTS; Potency, µM (doses to about 57.9 µM), without a hit: at the top dose activity change, negative = inhibition, actives largely listed as inhibitors; actives 1.2% (n = 410,000); AID 1159524; calls by dose curve; tested in HEK293T cells; note: read-out not given here; potency is the fitted concentration of half-maximal effect; % is set by controls: 0 for no effect and ±100 for the full control effect; nearly all actives have a fitted effect of over 45% in size
# Shiga toxin inh: blocks Shiga toxin action in Vero cells. Vero cells, Shiga toxin protein synthesis inhibition reporter. inhibition, % at 38.7 µM. actives 9.2% (n = 290,000). AID 2315; in the data active = inhibition mostly above about 28%, no sharp cut-off; inactive = mostly below about 43%; note: 0% is about no effect
# Cycloheximide cs: affects cycloheximide protein synthesis inhibition readout, counter-screen; cell reporter, cycloheximide protein synthesis inhibition counterscreen; max response, %; actives 12% (n = 300,000); AID 2314; in the data active = max response mostly above about 13%, no sharp cut-off; inactive = mostly below about 14%; note: read at 38.3 µM for the half of the compounds with a filed dose; 0% is about no effect
# Sm TGR block: blocks Schistosoma mansoni thioredoxin glutathione reductase. Potency, µM (highest dose often 114 µM), inactives show top-dose activity change, negative = inhibition, usual class: inhibitors. AID 485364. actives 3% (n = 360,000). purified TGR, DTNB reduction, TNB absorbance 405 nm. Q962Y6; active = well fitted inhibition curve with a large enough effect; inconclusive = small, poorly fitted or top-dose-only effect; inactive = no such curve, though single readings can be large or run the other way; note: potency is the fitted concentration of half-maximal effect; % is set by controls: 0 for no effect and ±100 for the full control effect; nearly all actives have a fitted effect of over 60% in size
#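 TGR 20 nM + NADPH 100 uM (dispensed conc.), cpd preinc 15 min RT; start with NADPH (500 uM addition) then DTNB (15 mM addition). Kinetic TNB absorbance, 405 nm filter. Four-parameter Hill fit across titration.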
# Numbers without * were called inactive; ? = inconclusive; · = not tested or not shown; + = active, no number; [ ] = another dose, or the depositor's remark.
SMILES,FMDV inh,Shiga toxin inh,Cycloheximide cs,Sm TGR block
O=C(NCCc1ccccc1)/C(=C/c1ccco1)c1ccccc1,0%,-5,-3,13µM*
Oc1ccc(C2CNCc3sccc32)cc1O (centres undefined),-17%,·,·,35µM*
Cc1ccc(SCCC(=O)Nc2ccccc2Br)cc1,47%,56*,16*,15%
COc1ccc(/C=C2\CCCC(C(=O)C(F)(F)F)=C2O)cc1OC,·,76,20*,32µM*
NC(=S)N/N=C/c1ccccc1OCCSc1ccc(Cl)cc1,35µM*,13,5,6%
COc1ccc(OC)c(C2=NOC(C(=O)NCc3ccco3)C2)c1 (centres undefined),7%,6,-2,35µM*
Cc1ccc(NC(=O)c2ccc3c(c2)NC(=O)c2ccccc2S3)cc1,?,·,·,3%
Cc1cccc2sc(NNC(=O)c3cc(=O)c4ccccc4o3)nc12,2%,31*,13*,4%
COC(=O)C1=C(C)NC(=O)/C1=C\c1cc(C)n(-c2ccccc2C)c1C,-1%,-10,-5,-22%
O=C(CSc1ncn[nH]1)NNC(=O)c1ccccc1,-5%,·,·,-25%
C/C(=N\Nc1nc2ccccc2s1)c1cccs1,-45%,73*,89*,3%
O=C(Nc1ccc(N2CCN(C(=O)c3ccco3)CC2)cc1)c1ccc(Br)cc1,-7%,-2,-1,0%
CCOc1ccc(N(CC)S(=O)(=O)N2CCCC(C(=O)NCc3ccccc3Cl)C2)cc1 (centres undefined),?,·,·,-1%
CCOc1cc(CNc2cccc3ccccc23)cc(Br)c1OCC(=O)NC(C)(C)C,·,-3,11,-9%
COc1ccc(N2CCN(C(=O)CCS(=O)(=O)c3cccc4nsnc34)CC2)cc1,0%,5,11,?
CCOC(=O)CNc1c(-c2ccc(O)cc2)nc2ccc(Cl)cn12,14%,56,23*,-26%
COc1ccc(S(=O)(=O)Oc2ccc3ccccc3c2)cc1,-6%,23*,23*,7%
COc1ccc(N(C)C(=O)c2cc3c(s2)-c2ccc(Cl)cc2S(=O)(=O)C3)c(OC)c1,28µM*,-9,9,-6%
Cc1nc2ccc(S(=O)(=O)N3CCN(S(=O)(=O)c4c(F)cccc4F)CC3)cc2s1,·,-6,-11,·
CN=C1S/C(=C\c2ccc(Cl)cc2)C(=O)N1C,18%,26,6,1%
Cc1[nH]c2ccccc2c1C(C[N+](=O)[O-])c1cccc(O)c1 (centres undefined),-4%,30,-2,-10%
CC1CCc2sc(C(=O)Nc3ccc(C(N)=O)cc3)cc2C1 (centres undefined),24%,23,32*,3%
Cc1cc(C)c(S(=O)(=O)NCc2ccccn2)c(C)c1,18%,2,1,-7%
CN(C)c1ccc(/C=N/NC(=O)Cn2nnc3ccccc32)cc1,24%,27,15,8%
O=C(NNC1=C(C(=O)C(F)(F)F)CCC1)c1cccc(Cl)c1,-31%,85*,28*,?
SMILES,FMDV inh,Shiga toxin inh,Cycloheximide cs,Sm TGR block
COc1ccc2cc(-c3ccon3)ccc2c1,42%,107*,32*,14%
O=C(C1CCN(S(=O)(=O)Cc2ccccc2)CC1)N1CCN(c2ccccc2)CC1,-29%,·,·,-3%
C/C(=N\OCc1nc2ccccc2c(=O)n1/N=C/c1cc([N+](=O)[O-])ccc1O)c1ccccc1,-4%,46*,18*,35µM*
O=C(CSc1nc2ccccc2s1)NC1CCCC1,-1%,32,7,-2%
CCOC(=O)c1ccc(NC(=O)CSc2nccn2-c2cc(C)cc(C)c2)cc1,?,·,·,6%
O=C(O)Cc1ccc(NC2(c3ccccc3)C(=O)c3ccccc3C2=O)cc1,-18%,·,·,-2%
c1ccc2c(NCCN3CCOCC3)nc(-c3ccc4c(c3)OCO4)nc2c1,16%,·,·,·
Cn1c(=O)c(/C=C/c2ccc(F)cc2)nc2ccccc21,43%,75*,36*,-11%
CN(Cc1cccs1)C(=O)CCc1c[nH]c2ccccc12,15%,60,16*,-1%
O=C(NCCC1=CCCCC1)c1ccc(F)cc1,?,+,39*,-15%
COc1cc2c(ccc3cc(OC)c(OC)c(O)c32)cc1O,-1%,4,-5,45µM*
COC(=O)N/N=C(\C)c1ccc(Br)cc1,13%,-4,12,-3%
Cc1ccc(NC(=O)c2cc([N+](=O)[O-])ccc2N2CCOCC2)cc1S(=O)(=O)N1CCOCC1,-17%,10,-3,1%
O=C(CSc1nnc(-c2ccc(Cl)cc2)n1Cc1ccco1)NCc1ccc2c(c1)OCO2,-14%,-4,0,-25%
COc1ccc(NC(=S)c2ccc3ccccc3n2)cc1,67%,60*,45*,10%
C/C(CC(=O)Nc1cc(Cl)ccc1Cl)=N\NC(=O)c1ccco1,-7%,83*,51*,-2%
O=C(N/N=C/c1ccccc1[N+](=O)[O-])c1ccc2c(c1)OCCO2,?,61*,33*,-16%
Clc1ccc(-c2nnc3n2CCCCS3)cc1,0%,21,-4,7%
O=C(NNc1cccc(Cl)n1)Nc1ccccc1,30%,-6,3,-21%
Cc1ccc(CNc2ccc3c(c2)OCO3)cc1,15%,100*,42*,45µM*
O=C(/C=C/c1ccc(Br)cc1)NC(=O)c1ccccc1O,-60%,46,32*,-4%
O=C(/C=C/c1ccc(O)c(O)c1)NC(=O)c1ccccc1O,25%,24,15,-29%
O=C(NCCNc1ccc(Cl)cc1[N+](=O)[O-])c1ccccc1F,14%,19,12*,12%
COc1cc(/C=N/NC(=O)CN2CCCCC2)ccc1OCc1ccc(Br)cc1,-3%,-2,12*,-3%
CC(=O)c1ccc2c(c1)Cc1cc(C(C)=O)ccc1-2,32%,134*,31*,5%
SMILES,FMDV inh,Shiga toxin inh,Cycloheximide cs,Sm TGR block
CCN(c1ccccc1)S(=O)(=O)c1ccc(NC(=O)c2nc(SC)ncc2Cl)cc1,-25%,·,·,1%
CN(Cc1cccs1)C(=O)CCCc1c[nH]c2ccccc12,40%,73*,46*,-1%
COC(=O)c1ccccc1NC(=O)Cn1c(CCC(=O)O)ccc1-c1cccs1,7%,-18,10,50µM*
Cc1nc2ccccn2c1-c1csc(Nc2cccc(O)c2)n1,?,32,2,-10%
CC(=O)c1cccc(NC(=O)c2cccc3c(-c4cccc(C(N)=O)c4)coc23)c1,35µM*,·,·,·
Cc1cccc(C)c1Nc1nnc(SCC(=O)NCc2cccs2)s1,-2%,21,-3,-7%
COCc1nnc(NC(=O)c2ccc(OC)cc2OC)s1,8%,104*,47*,·
COc1ccc(-n2nc(C(=O)NCC(=O)N3CCCC(C)C3)c3ccccc3c2=O)cc1 (centres undefined),33%,39,18*,-14%
